Wnt bcat act = activates Wnt/beta-catenin signaling in a reporter cell assay | hit rate 1.2% among 300,000 | activation, % at 9.35 µM | activator, plate reader; in the data active means activation above about 30%, passing the limit was not always enough;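 further: 0% = neutral control wells and 100% = positive control wells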
MITF act = increases MITF-driven TRPM1 promoter luciferase signal | SK-MEL-5 TRPM1-promoter luciferase, 24 h; % of positive control, neutral wells = 0 | activation, % at 12.5 µM | hit rate 0.75% among 300,000;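 active means mean activation of at least 80% with every replicate also reaching 80%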;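 further: 0% = neutral control wells and 100% = parthenolide positive control wells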
NSD2 HMT inh = inhibitors of human histone methyltransferase NSD2; inhibition, % at 12.5 µM; NSD2 peptide methylation, AlphaScreen, 120 min; hit rate 0.54% among 310,000
INS-1E GSIS act = GLuc luminescence reporter in INS-1E cells, primary screen for activators of glucose-dependent secretion of insulin; INS-1E GLuc reporter insulin secretion, 2-3 h; activation, % at 16.6 µM; hit rate 0.61% among 370,000; AID 743287;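 active means lowest replicate activation of at least 40%, so every replicate reaches that level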;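 further: 0% = median of neutral control wells and 100% = median of IBMX positive control wells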
DYRK1A inh = blocks rat Dyrk1A kinase activity. inhibition, % at 12.5 µM. AID 504441. hit rate 0.43% among 310,000. Q63470. ADP-Glo luminescence, NFATc1 peptide;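 further: plate controls were vehicle with enzyme for no effect and no enzyme for full effect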
miR122 inh = blocks miR-122 activity in Huh7 sensor cells; hit rate 0.3% among 340,000; Huh7 miR-122 Renilla luciferase sensor, 48 h; neutral wells = 0, positive control = 100; activation (reporter increase), % at 12.5 µM;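 active means mean replicate activation score at least 90 and every replicate individually at or above 90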;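 further: higher luciferase means less miR-122 activity so hits act as miR-122 inhibitors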
Active calls of the source: *; ? = inconclusive; . = no result given; [ ] = another dose, or the depositor's remark. Rows were chosen to be rich in hits. Some 2.4% of all compounds tested hit in one or more screens of this group. Unless noted, no stated cut-off is given here; in the data, active means inhibition above about 50%; inactive means the rest.

SMILES	Wnt bcat act	MITF act	NSD2 HMT inh	INS-1E GSIS act	DYRK1A inh	miR122 inh
COCCN(C(=O)CSc1nnc(C(F)(F)F)n1C)c1c(N)n(CC(C)C)c(=O)[nH]c1=O	.	.	0.7	.	.	.
COc1ccc(S(=O)(=O)N2CCc3ccccc32)cc1C(=O)Nc1cccnc1	-2.0	-11.2	-2.6	50.1*	2.2	11.1
Cc1ccccc1C(=O)Nc1c(C(=O)N2CCCC2)cnn1-c1ccccc1	-0.3	2.6	2.4	8.4	-3.8	-3.2
Cc1c(C(=O)Nc2ccccc2)cnn1-c1ccccc1	63.0*	72.5	-2.1	-14.9	0.8	.
C/C(=N\OC(=O)c1ccc(F)cc1)c1sc(-c2ccc(Cl)cc2)nc1C	51.0*	71.6	.	35.1	3.9	-4.5
O=C(Oc1ccc(-c2ccccc2)cc1)N1CCOCC1	.	86.3*	-7.0	-16.7	-18.8	-3.1
Cc1cc(C)cc(NS(=O)(=O)c2ccc3oc(=O)ccc3c2)c1	.	-6.4	0.5	-6.6	-1.5	105.1*
Cc1noc(C)c1NC(=O)Nc1ccc2c(c1)C(=O)N([C@H](C)CO)C[C@H](C)[C@H](CN(C)C(=O)NC(C)C)OCCCC[C@@H](C)O2	.	.	.	23.5	.	3.8[16.7 µM]
COc1cccc(N/C=C/C(=O)c2ccc(Cl)cc2)c1	16.4	29.3	-1.4	1.5	-11.6	-0.1
CO[C@@H]1CN(C)C(=O)c2ccc(NS(=O)(=O)c3cccc(Cl)c3)cc2OC[C@H](C)NC[C@@H]1C	.	.	.	8.5	.	.
COc1ccc(N/C=C/C(=O)c2ccc(Cl)cc2)cc1	.	106.3*	-1.3	112.3*	-5.4	.
S=C(c1ccc(-c2cccc(Cl)c2)o1)N1CCOCC1	-2.6	139.3*	5.9	-12.2	8.1	-2.6
Cc1nc(N)nc2c1CCCC2	-0.4	6.6	-8.7	43.2*	2.2	.
Cc1ccc(SCC(=O)Nc2cccc(C(=O)NC(C)(C)C)c2)cc1	.	-2.1	-13.0	.	2.5	-0.3
C[C@@H]1CN([C@@H](C)CO)S(=O)(=O)c2ccc(C#CC3CC3)cc2O[C@@H]1CN(C)C(=O)c1ccncc1	.	.	.	3.9	.	-23.3[16.7 µM]
C[C@H](CO)N1C[C@H](C)[C@@H](CN(C)S(C)(=O)=O)Oc2c(NC(=O)CCC(F)(F)F)cccc2C1=O	.	.	.	22.6	.	.
O=C(NC1CCCC1)[C@H]1[C@H](CO)[C@H]2Cn3c(cccc3=O)[C@@H]1N2Cc1cc(F)ccc1F	.	.	.	4.9	.	-2.9[16.7 µM]
CCN1CCN(Cc2ccc(NC(=O)c3ccc(C)c(NC(=O)c4ccc5n[nH]nc5c4)c3)cc2C(F)(F)F)CC1	-4.4	-28.5	.	9.7	6.7	.
O=C(CCCCCN1C(=O)C2C3C=CC(C3)C2C1=O)Nc1ccc(Cl)cc1 (stereo not drawn)	.	.	-4.0	.	.	.
CCOc1ccc(N/C(C)=C\C(=O)c2ccc3c(c2)OCCO3)cc1	35.9*	45.5	1.0	-5.6	2.6	.
Cc1ccc(-c2noc(C3CCCCC3)n2)cc1	.	166.8*	24.5	.	-7.8	-0.9
CC1=NN(c2ccccc2)C(=O)C1N=Nc1ccccc1 (stereo not drawn)	56.6*	22.0	-2.5	-5.1	-4.0	.
CCN(C(=O)CSc1ncccn1)c1cccc2ccccc12	-4.1	-1.5	-0.1	48.3*	2.2	-2.7
FC(F)(F)CN1CC2C(c3ccc(Br)cc3)C(C1)N2CC(F)(F)F (stereo not drawn)	.	.	.	-21.7	.	.
CN(C)c1ccnc2sc3c(SCc4ccc(Cl)cc4)ncnc3c12	.	90.8*	-2.7	26.9	-5.2	.
SMILES	Wnt bcat act	MITF act	NSD2 HMT inh	INS-1E GSIS act	DYRK1A inh	miR122 inh
COc1ccc(NC(=O)N2CCCCN3[C@@H](CO)[C@@H](c4ccc(C#Cc5ccccn5)cc4)[C@@H]3C2)cc1	.	.	.	-15.2	.	4.6[16.7 µM]
O=C(NCC1OCCc2ccccc21)c1ccc(NC(=O)c2ccc(Cl)cc2)cc1 (stereo not drawn)	-8.0	-70.1	3.0	249.0*	-0.6	-5.2
Nc1ccc2nc(NC(=O)C3CCCCC3)sc2c1	48.4*	60.4	2.7	-3.6	.	0.6
COc1ccc2sc(NC(C)=O)nc2c1	48.0*	54.5	0.5	.	29.0	-2.4
CC(=O)Oc1ccc2oc(/C=C/N(C)C)c([N+](=O)[O-])c2c1	.	.	11.4	.	6.1	.
Nc1ncnc(NC2CCS(=O)(=O)C2)c1[N+](=O)[O-] (stereo not drawn)	1.0	-12.9	.	64.7*	-5.8	7.6
Cc1ccc(C)c(S(=O)(=O)NCCCn2ccnc2)c1	.	-10.6	-0.4	-2.8	-4.6	2.7
CN1CCN(C(=O)c2cc(COc3ccccc3)on2)[C@@H](c2ccccc2)C1	42.4*	91.0*	-1.6	-9.3	-4.3	.
Nc1c(C(=O)Nc2ccc3c(c2)OCCO3)nnn1Cc1ccc(F)cc1	26.4	116.4*	-2.8	34.1	-4.6	62.0
C[C@@H]1CN([C@@H](C)CO)S(=O)(=O)c2ccc(/C=C/c3ccccc3)cc2O[C@@H]1CN(C)C(=O)C1CC1	.	.	.	-46.0	.	-20.4[16.7 µM]
C[C@@H]1CN([C@H](C)CO)C(=O)c2ccccc2-c2ccccc2CO[C@H]1CN(C)C(=O)Nc1ccc(-c2ccccc2)cc1	.	.	.	5.7	.	.
C[C@@H]1CN([C@H](C)CO)C(=O)Cc2cc(N(C)C)ccc2O[C@@H]1CN(C)S(=O)(=O)c1ccc(Cl)cc1	.	.	.	2.3	.	-7.4[16.7 µM]
Cc1cc(NS(=O)(=O)c2ccc(NC(=O)C(C)Oc3ccccc3Cl)cc2)no1 (stereo not drawn)	-2.8	9.7	-1.1	59.0*	-2.3	1.1
CC(C)C1OC2(C)OC(=N)C1(C#N)C(C#N)(C#N)C2c1ccccc1 (stereo not drawn)	-0.9	-13.3	-13.2	-11.3	-1.0	2.1
O=C(NC(=S)Nc1ccc2c(c1)OCO2)c1ccccc1	.	73.6	-0.1	4.4	-0.5	.
COCC(=O)N1[C@@H](CO)[C@@H](c2ccccc2)C12CN(Cc1cccc(OC)c1)C2	.	.	.	2.6	.	.
CCCCn1c(CN2CCN(C(=O)OCC)CC2)nc2c1c(=O)n(C)c(=O)n2C	41.7*	-8.4	12.2	.	-0.8	-2.7
O=C(NCc1ccccc1)C(c1ccncc1)n1c(=O)c(-c2ccccc2)nc2ccccc21 (stereo not drawn)	20.1	.	.	44.9*	.	.
CS(=O)(=O)N1CCN(c2ccccc2NC(=O)c2ccco2)CC1	2.1	5.6	.	42.1*	.	.
O=[N+]([O-])c1ccccc1-c1nc(-c2ccc(Br)o2)no1	47.2*	40.0	5.7	6.4	0.1	.
C=C(C)CNC(=S)Nc1nc2c(cc1C(=O)OCC)CCCC2	29.6	83.1*	-2.9	20.2	.	9.9
O=C(c1ccco1)N1CCN(S(=O)(=O)c2ccc(Cl)cc2)CC1	-1.1	-10.3	-1.0	3.1	13.4	0.3
O=c1cc(-c2ccccc2)oc2ccc(Br)cc12	?	47.0	.	6.6	-4.5	7.4
COc1ccc(C(=O)Nc2nnc(-c3cccs3)s2)cc1	.	-15.2	-1.0	71.8*	-1.0	0.5
